# aSyn tox rescue: alpha-synuclein toxicity suppression in yeast | S. cerevisiae alpha-synuclein toxicity rescue, BacTiter-Glo growth, 24 h | Potency, µM (doses to about 46.1 µM), usual class: activators | hit rate 0.02% among 94,000 | AID 1347070; active means well fitted activation curve with a large enough effect; further: 0% is about no effect
#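 Growth restoration measured by BacTiter-Glo luminescence after 24 hr at 30 deg C; alpha-synuclein yeast, raffinose-pregrown to mid-log, were added at OD600=0.02 in galactose medium onto pinned compounds.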
# Starred values were filed as active, the others as inactive; i = inactive. The full list was thinned out, with hits kept by preference. Potency means the concentration at half of the fitted maximal effect.
SMILES,aSyn tox rescue
COc1ccc(NC(=O)CN2C(=O)CN=C(c3ccccc3)c3ccccc32)c(OC)c1,i
O=C1CN=C(c2ccccc2)c2cc(Cl)ccc2N1Cc1ccc(Cl)cc1,i
CCc1cccc(NC(=O)CN2C(=O)CN=C(c3ccccc3F)c3cc(Cl)ccc32)c1,20µM*
Nc1c(C(=O)Nc2ccc(OC(F)(F)F)cc2)sc2nc3c(cc12)N1CCC3CC1,i
Cc1cccc(CN2C(=O)CN=C(c3ccccc3)c3cc(Cl)ccc32)c1,i
